{
  "source": "PubChem BioAssay (NCATS)",
  "note": "Inconclusive results are not listed. Values without a mark were called inactive. Activity calls are given as the source filed them. Calls come from the whole dose curve; as a rule, active = well fitted cell-killing curve with a large enough effect; inconclusive = small, poorly fitted or top-dose-only effect; inactive = flat fitted curve, though single readings scatter.",
  "data": [
    {"experiment": "qHTS of pediatric cancer cell lines to identify multiple opportunities for drug repurposing: Primary screen for BT-12 cells (AID 1347101); note: nearly all actives have a fitted effect of over 25% in size; note: potency is the fitted concentration of half-maximal effect", "conditions": "BT-12 viability, CellTiter-Glo luminescence, 48 h; series mostly up to 57.3 µM; activity change, negative = cytotoxic: at the top concentration", "description": "Drug repurposing or repositioning has been offered as a strategy for drug development in oncology programs. This approach has special potential for childhood cancers and other rare or orphan diseases, where the expected return on new drug development has been a disincentive to pharmaceuticals.\nIn this project we exploit the poly-pharmacology of drugs to discover new indications via phenotypic screening of a panel of 19 well-characterized cell lines derived from solid tumors seen in children and adolescents. The goal is to identify approved drugs with previously unrecognized anticancer properties that has the potential to reveal new mechanisms and biological processes involved in carcinogenesis or drug resistance. We employed a titration-based paradigm (quantitative high-throughput screening or qHTS), where all compounds were tested at multiple concentrations for their effect on cell viability. Concentration-response curves (CRCs) were derived directly from the primary screen, and both potency and efficacy values were used to identify compounds with robust bioactivity profiles. We screened the NIH Chemical Genomics Center (NCGC) Pharmaceutical Collection (NPC) and Mechanism Interrogation Plate (MIPE) small molecule collections of approved and investigational compounds against these cell lines; and measured metabolically active cells after 48 hours of compound treatment as a proxy for cell viability.\nAssay Submitter: Nathalia J. Martinez, National Center for Advancing Translational Sciences, National Institutes of Health, Rockville, MD, USA; email: natalia.martinez@nih.gov\n[1] Shen, M et al. Quantitative high-throughput phenotypic screening of pediatric cancer cell lines identifies multiple opportunities for drug repurposing. Oncotarget 2017 Dec 19;9(4):4758-4772. PMID 29435139.\nThe cells were obtained from University of North Carolina (UNC), Pediatric Preclinical Testing Program (PPT), and Coriell Institute (CI).\nqHTS cell viability assay:\nCells were assayed in growth media at a density of 500-1,000 cells/well. Five microliters of cells were dispensed into 1,536-well, white, solid-bottom, TC-treated plates (Greiner Bio One) using a multidrop dispenser and incubated at 37 degrees C, 5% CO2, under a humidified atmosphere for 5 hours. Twenty-three nanoliters of compounds and controls (neutral control DMSO or positive control bortezomib at final concentration of 2.3 µM) were subsequently transferred by Kalypsys pintool. For primary screens, the MIPE collection was tested at 11-point dilutions (final concentrations range from 0.78 nM to 46 µM) and the NPC collection at 8-point dilutions (final concentrations range from 0.59 nM to 46 µM). Compounds tested in follow-up screens were assayed at 11-point dilutions. Cells were incubated for 48 hours, followed by addition of 3 µL of CellTiter-Glo (Promega). After a 15 min incubation at room temperature, samples were analyzed for luminescence intensity using a ViewLux High-throughput CCD imager equipped with clear filters.", "values": [
      {"molecule": "COCC(=O)N(c1c(C)cccc1C)C(C)C(=O)OC", "note": "(stereo not given)", "activity change, negative = cytotoxic": "11.1%"},
      {"molecule": "C[N+](C)(C)CCOC(=O)C(O)(c1ccccc1)c1ccccc1", "activity change, negative = cytotoxic": "-6.17%"},
      {"molecule": "C[C@]12C=CC(=O)C=C1CC[C@@H]1[C@@H]2CC[C@@]2(C)[C@H]1CC[C@]2(C)O", "activity change, negative = cytotoxic": "-19.6%"},
      {"molecule": "C[C@H](N)[C@H](O)c1ccc(O)c(O)c1", "activity change, negative = cytotoxic": "5.83%"},
      {"molecule": "CCC1(c2ccccc2)CCC(=O)NC1=O", "note": "(stereo not given)", "activity change, negative = cytotoxic": "3.13%"},
      {"molecule": "COc1cc(CC#N)cc(OC)c1OC", "activity change, negative = cytotoxic": "9.91%"},
      {"molecule": "NCc1cccnc1", "activity change, negative = cytotoxic": "8.59%"},
      {"molecule": "CCN(CC)CCOC(=O)C(C)(c1ccccc1)c1ccccc1", "activity change, negative = cytotoxic": "-14.4%"},
      {"molecule": "Cc1nc2ccccc2c(=O)n1-c1ccccc1Cl", "activity change, negative = cytotoxic": "-14.8% [at 116 µM]"},
      {"molecule": "COC(=O)C1=CCCN(C)C1", "Potency": "inactive"},
      {"molecule": "COc1cc(N)c(Cl)cc1C(=O)NC1CN2CCC1CC2", "note": "(stereo not given)", "activity change, negative = cytotoxic": "-1.19%"},
      {"molecule": "COP(=S)(OC)Oc1ccc(Sc2ccc(OP(=S)(OC)OC)cc2)cc1", "activity change, negative = cytotoxic": "7.32%"},
      {"molecule": "Cc1ccc([N+](=O)[O-])[c]2c1[O][Hg]2", "Potency": "2.76 µM (active)"},
      {"molecule": "CC(C)(O)C(Cl)(Cl)Cl", "activity change, negative = cytotoxic": "17%"},
      {"molecule": "C[C@H]1CNCCc2ccc(Cl)cc21", "activity change, negative = cytotoxic": "-0.701%"},
      {"molecule": "O=C1CN2CCOC2(c2ccccc2Cl)c2cc(Cl)ccc2N1", "note": "(stereo not given)", "activity change, negative = cytotoxic": "4.33%"},
      {"molecule": "CCN1CCCC1CNC(=O)C(O)(c1ccccc1)c1ccccc1", "note": "(stereo not given)", "activity change, negative = cytotoxic": "5.05%"},
      {"molecule": "O=C1NCN(c2ccccc2)C12CCN(CCCOc1ccc(F)cc1)CC2", "Potency": "11 µM (active)"},
      {"molecule": "O=c1[nH]c2cc(Cl)ccc2n1C1CCNCC1", "activity change, negative = cytotoxic": "5%"},
      {"molecule": "Cc1c(Cl)c(=O)oc2cc(OP(=O)(OCCCl)OCCCl)ccc12", "activity change, negative = cytotoxic": "-5.76%"},
      {"molecule": "CN1CCc2cc(Cl)c(O)cc2[C@H]2c3ccccc3CC[C@@H]21", "activity change, negative = cytotoxic": "-15.7%"},
      {"molecule": "CC(C)=CCN1CC[C@@]2(C)c3cc(O)ccc3C[C@@H]1[C@@H]2C", "activity change, negative = cytotoxic": "-20.4% [at 116 µM]"},
      {"molecule": "C[N+]1(C)[C@@H]2CC[C@H]1CC(OC(=O)C(CO)c1ccccc1)C2", "note": "(stereo not given in full)", "activity change, negative = cytotoxic": "-2.64%"},
      {"molecule": "Oc1ccc([C@H]2CNCc3c2ccc(O)c3O)cc1O", "activity change, negative = cytotoxic": "-10.3%"},
      {"molecule": "C[C@]12CC[C@H](O)CC1=CC[C@@H]1[C@@H]2CC[C@]2(C)C(=O)CC[C@@H]12", "activity change, negative = cytotoxic": "-9.15%"},
      {"molecule": "COc1ccc2[nH]cc(CCN(C(C)C)C(C)C)c2c1", "activity change, negative = cytotoxic": "-5.53% [at 116 µM]"},
      {"molecule": "CCCC(C)C1(CC)C(=O)N=C(S)NC1=O", "note": "(stereo not given)", "activity change, negative = cytotoxic": "-0.727%"},
      {"molecule": "CN(C)CCc1c[nH]c2cccc(O)c12", "activity change, negative = cytotoxic": "-6.01% [at 116 µM]"},
      {"molecule": "CNC(C)Cc1ccc2c(c1)OCO2", "note": "(stereo not given)", "activity change, negative = cytotoxic": "0.593% [at 116 µM]"},
      {"molecule": "CCCC[N+]1(C)[C@@H]2CC(OC(=O)[C@H](CO)c3ccccc3)C[C@H]1[C@@H]1O[C@@H]12", "note": "(stereo not given in full)", "activity change, negative = cytotoxic": "-15.3%"},
      {"molecule": "CC(C)(C)OC(=O)c1ncn2c1[C@@H]1CCCN1C(=O)c1c(Br)cccc1-2", "activity change, negative = cytotoxic": "-8.05%"},
      {"molecule": "ClCc1cccc(Cl)c1", "activity change, negative = cytotoxic": "1.73%"},
      {"molecule": "CCOC(=O)NC(C)(C)Cc1ccc(Cl)cc1", "activity change, negative = cytotoxic": "6.94%"},
      {"molecule": "Nc1ccc(N)cc1", "activity change, negative = cytotoxic": "-14.2%"},
      {"molecule": "Cc1ccc(N=CN(C)C=Nc2ccc(C)cc2C)c(C)c1", "activity change, negative = cytotoxic": "20.7%"},
      {"molecule": "NC(=O)CN1CCCC1=O", "activity change, negative = cytotoxic": "7.11%"},
      {"molecule": "CCCN(CCC)CCc1c[nH]c2ccccc12", "activity change, negative = cytotoxic": "-19.8% [at 116 µM]"},
      {"molecule": "Cc1ncc2n1-c1ccc(Cl)cc1C(c1ccccc1F)=NC2", "activity change, negative = cytotoxic": "-17.2%"},
      {"molecule": "CN(C)C(=S)SSC(=S)N(C)C", "Potency": "0.246 µM (active)"},
      {"molecule": "CN1C2CCC(C)(C)C1CC(OC(=O)C(O)(c1cccs1)c1cccs1)C2", "note": "(stereo not given)", "activity change, negative = cytotoxic": "-3.93%"}
    ]}
  ]
}
